Experimental findings from PubChem BioAssay (Tox21) are described below.

Calls of active or inactive are those of the source. Where a call stands in place of a potency, no number is given. Calls come from the whole dose curve.
Potency is the fitted concentration of half-maximal effect.

For this assay, the target named is Thyrotropin-releasing hormone receptor (Homo sapiens) (UniProt P34981). Kind of assay: qHTS assay to identify small molecule agonists of the thyrotropin-releasing hormone receptor (TRHR) signaling pathway (AID 1346891). The settings on record: TRHR-HEK293 calcium fluorescence, agonist mode; series mostly up to 57.6 µM. The method, boiled down: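 Overnight-plated (18 h, 37 °C, 5% CO2) TRHR-Hek293 cells; 2 h calcium dye at 37 °C; compound in DMSO; 3-min kinetic fluorescence read.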
Chain of Thyrotropin-releasing hormone receptor (Homo sapiens) (P34981 whole entry, looked up): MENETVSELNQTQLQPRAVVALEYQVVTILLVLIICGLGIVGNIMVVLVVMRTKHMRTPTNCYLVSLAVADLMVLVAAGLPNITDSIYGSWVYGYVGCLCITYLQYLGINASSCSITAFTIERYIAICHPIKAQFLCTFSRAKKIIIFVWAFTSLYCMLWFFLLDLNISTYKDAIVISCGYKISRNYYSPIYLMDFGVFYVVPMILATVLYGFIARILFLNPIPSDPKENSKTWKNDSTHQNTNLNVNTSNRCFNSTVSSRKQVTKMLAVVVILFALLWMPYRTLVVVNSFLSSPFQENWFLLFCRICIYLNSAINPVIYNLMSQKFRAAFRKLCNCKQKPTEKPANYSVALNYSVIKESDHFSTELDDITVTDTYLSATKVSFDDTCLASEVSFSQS
On the technique in general: In qHTS, concentration-response curves come from the screen itself.
As to `Cc1cc(=O)oc2cc(N(C)C)ccc12`, the Potency entry was “inactive”.

`OCCN(CCO)c1nc(N2CCCCC2)c2nc(N(CCO)CCO)nc(N3CCCCC3)c2n1`: the Potency is 12 µM (active). For `CCCCCCCC/C=C/CCCCCCCC1=NCCN1CCO`, the Potency result is “inactive”. For `NC(=O)C1(N2CCCCC2)CCN(CCCN2c3ccccc3CCc3ccc(Cl)cc32)CC1` the value was “inactive”. Then `Cc1cccc2c1cc1ccc3cccc4ccc2c1c34`, with “inactive”. For `CCCCCOC(=O)CCCC`, the Potency result was “inactive”. Then `O=[N+]([O-])c1ccccc1Nc1ccccc1`, with “inactive”; and `CCCCC(CC)COC(=O)c1ccccc1C(=O)O` (centres undefined), with “inactive”.

Take `CCCC(=O)OC[C@@H](OC(=O)CCC)[C@@H](OC(=O)CCC)[C@H](Cn1c2nc(=O)[nH]c(=O)c-2nc2cc(C)c(C)cc21)OC(=O)CCC`: the Potency is 13.5 µM (active). Then `Nc1ccc(N)c2ccccc12`, with “inactive”; and `O=C(Nc1ccc(Oc2ccc(Cl)cc2)c(Cl)c1)c1cc(I)cc(I)c1O`, with “inactive”; and `O=C(Nc1cccc(C(F)(F)F)c1)c1cc(Br)cc(Br)c1O`, with “inactive”.

For the compound `CCc1cc(Cc2cc(CC)c(N)c(CC)c2)cc(CC)c1N`, the Potency result was “inactive”.

Consider `O=C1C=CC(=O)N1`, for which the Potency entry was “inactive”. On to `CCOC(=O)O[C@H](C)OC(=O)c1ccc2c(c1)cc(C(=O)NC1CCN(C(C)C)CC1)n2Cc1cc(-c2ccc(Cl)s2)on1`, for which the Potency result was “inactive”.

As to `CCN(CC)CCCC(C)Nc1c2ccc(Cl)cc2nc2ccc(OC)cc12` (centres undefined), the Potency result was “inactive”. Regarding `Cc1cc(O)c(C(C)(C)C)cc1C(C)(C)C`, the Potency result is “inactive”.

Consider `CN1CCC(Nc2ncc3ncnc(Nc4ccc(F)c(Cl)c4)c3n2)CC1`, for which the Potency result was “inactive”.

Consider `CC[C@@]1(O)C(=O)OCc2c1cc1n(c2=O)Cc2c-1nc1ccccc1c2/C=N/OC(C)(C)C`, for which the Potency result is “inactive”. Regarding `CCN(C(=O)c1cc(C)cc(OC[C@H](C)Nc2ccncc2)c1)C(C)C`, the Potency result was “inactive”. Then `CC1=C(C(=O)OC(C)C)C(c2cccc([N+](=O)[O-])c2)C(C(=O)OC2CN(C(c3ccccc3)c3ccccc3)C2)=C(N)N1` (centres undefined), with “inactive”; and `COc1ccc(CN2CCN(C(c3ccc(F)cc3)c3ccc(F)cc3)CC2)c(OC)c1OC`, with “inactive”. For `O=C(Nc1cccc(Cl)c1)OCC#CCCl` the value was “inactive”; for `O=C(NOCC1CC1)c1ccc(F)c(F)c1Nc1ccc(I)cc1Cl`, “inactive”. For `Nc1nc2ccccc2n1Cc1ccc(F)cc1` the value was “inactive”; for `O=C(Nc1cccc([N+](=O)[O-])c1)c1cc2ccccc2cc1O`, “inactive”. Turning to `Clc1ccc2n[nH]nc2c1`, the Potency result was “inactive”.

Regarding `Oc1ccc(C2(c3ccc(O)cc3)CC3CC2C2CCCC32)cc1` (centres undefined), the Potency entry is “inactive”.

Consider `Nc1ccc2c3c(cccc13)-c1ccccc1-2`, for which the Potency was 31.2 µM (active). Take `CNCc1cc(F)ccc1Oc1ccc(Cl)c(Cl)c1`: the Potency was 34.7 µM (active). Consider `Oc1cc2ccccc2c2ccccc12`, for which the Potency result was “inactive”.

On to `N=C1N=C(N)c2cc3ccccc3cc21`, for which the Potency entry was “inactive”. Consider `CCCC1O[C@@H]2C[C@H]3[C@@H]4CCC5=CC(=O)C=C[C@]5(C)[C@H]4[C@@H](O)C[C@]3(C)[C@]2(C(=O)CO)O1` (some centres undefined), for which the Potency result was “inactive”. Then `CCOc1ccc2nc3cc(N)ccc3c(N)c2c1`, with “inactive”.
